Shown are actives, neighbours in structure and some others; about 6.5% of the full set was active somewhere.
Giardia kill: Giardia lamblia killing | Giardia lamblia trophozoite viability | activity change, % at 7.66 µM, hits read low | 0.15% of 340,000 active | AID 540267; in the data active = activity change below about -80%; inconclusive = between about -30% and that limit;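 also: parasites exposed to compound for two days anaerobically before the ATP read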
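Trophozoite viability was measured as ATP-dependent luminescence, read 15-30 min after reagent addition. Before that, parasites at 100 cells/well were exposed to compounds for 48 h, anaerobically, at 37 deg C.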
HT1080 IDH1KD tx: HT-1080 IDH1 knockdown cell toxicity (counter line); HT-1080 IDH1 knockdown viability, ATP luminescence, 48 h; Potency, µM (highest dose often 46.1 µM), hits mostly cytotoxic; 2% of 360,000 active; AID 686971
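Luminescent ATP read-out (CellTiter-Glo, 10 min at room temperature) after 48 h compound exposure at 37 °C gave viability of IDH1-knockdown HT-1080 cells. Activity was normalised to DMSO and cell-free wells, then fitted as concentration-response curves.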
IL-1B inflam inh: blocks inflammasome-driven IL-1 beta release; THP-1 LPS/ATP IL-1B secretion, AlphaLISA, 16 h; active compounds read low; activity change, % at 57.5 µM; 4.7% of 360,000 active; AID 743279; in the data active = activity change below about -50%; inconclusive = mostly about -30% to -49%
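Secreted IL-1B measured by AlphaLISA bead assay after 16 h compound exposure of THP-1 cells; compounds (final up to 57.5 uM) added 1 h before LPS (250 ng/mL) and ATP (1.25 mM) stimulation; lower signal means less secretion.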
HT1080-NT tox: kills 2HG-producing HT-1080-NT fibrosarcoma cells. HT-1080-NT fibrosarcoma viability, CellTiter-Glo ATP luminescence, 48 h. Potency, µM (top dose mostly 46.1 µM), usual class: cytotoxic. 1.6% of 360,000 active. AID 686970;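 also: NT is the 2HG producing partner of a matched IDH1 knockdown line; nearly all actives have a fitted effect of over 55% in size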
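Read-out is CellTiter-Glo luminescence after 10 minutes at room temperature, following 48 hours' compound treatment of HT-1080-NT cells (750 cells/well, RPMI, 5% FBS, 37 degrees C).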
TGFb SMAD3 inh: inhibitors of TGF-b signaling | Potency, µM (top dose mostly 46.1 µM), usual class: inhibitors | HepG2 CAGA-GFP TGF-b/SMAD3 reporter, GFP fluorescence, 18 h; TGF-beta stimulated, 500 pg/mL final | 1.2% of 410,000 active | AID 588855; also: nearly all actives have a fitted effect of over 65% in size
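GFP signal (ex488/em500-530) from TGF-beta-stimulated HEPG2 CAGA-GFP cells, 500 pg/mL final, 18 h at 37 degrees C in DMEM plus 1% FBS, normalized to unstimulated and DMSO-stimulated controls.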
HepG2 viability: HepG2 cytotoxicity, counter-screen for TGF-b inhibitors | HepG2 CAGA-GFP viability, ATP luminescence, 18 h | Potency, µM (series often up to 46.1 µM), usual class: cytotoxic | 0.76% of 410,000 active | AID 588856
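HepG2 CAGA-GFP cells (1000/well, DMEM with 1% FBS) received compound, then TGF-beta at 500 pg/mL final, and were incubated 18 hours at 37 degrees C. Viability was read by CellTiter-Glo luminescence. Media-only wells were set as complete cell-killing and DMSO as no toxicity.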
Of the large screens only hits and unclear results are named; the others gave an inactive call. Unless noted, calls follow the shape of the dose curve; as a rule, active = well fitted curve in the direction sought with a large enough effect; inconclusive = small, poorly fitted or top-dose-only effect, or another doubt; inactive = no such curve, though single readings can be large; an effect the other way counts as inactive or inconclusive.

O=c1c2c(-c3ccccc3)csc2nc2c3ccccc3c(NCCN3CCOCC3)nn12	HT1080 IDH1KD tx 10µM, IL-1B inflam inh -101, HT1080-NT tox 15µM
CC(C)(C)c1ccc(-c2csc(NNC3=NCCCCC3)n2)cc1	HT1080 IDH1KD tx inconclusive, IL-1B inflam inh -61
Cc1ccc2[nH]c(=O)c(CN(Cc3ccccc3)Cc3nnnn3Cc3ccccc3)cc2c1	none (no result: HT1080 IDH1KD tx, IL-1B inflam inh, HT1080-NT tox)
O=C(CCl)NCCN1C(=O)S/C(=C\c2cccnc2)C1=O	HT1080 IDH1KD tx inconclusive, IL-1B inflam inh -70, HT1080-NT tox inconclusive
CN(Cc1ccccc1)C(=O)Cn1nc(C(F)(F)F)c2c1CCC2	none
Cn1nnnc1Sc1ncnc2scc(-c3cccc4c3sc3ccccc34)c12	TGFb SMAD3 inh 10µM (no result: HT1080 IDH1KD tx, IL-1B inflam inh, HT1080-NT tox)
CCOC(=O)CSc1nc2c(sc(=S)n2-c2ccccc2OC)c(=O)n1-c1ccccc1OC	IL-1B inflam inh -64
CCCCCc1ccc(OCCCC[n+]2cccc(C)c2)c(CCCCC)c1	HT1080 IDH1KD tx 4.1µM, IL-1B inflam inh -96, HT1080-NT tox 4.1µM, TGFb SMAD3 inh inconclusive
COc1ccc(C(CNC(=O)c2ccc(-c3ccccc3Cl)o2)N2CCOCC2)cc1 (stereo unspecified)	IL-1B inflam inh -76
Cc1ccc(-c2cn(-c3ccc(OC(F)F)cc3)c3[n+]2CCCCC3)cc1	IL-1B inflam inh -81, HT1080-NT tox inconclusive
COc1ccc(NC(=O)N2CCN(c3cccc(C(F)(F)F)c3)CC2)cc1OC	TGFb SMAD3 inh inconclusive
Cc1ccccc1CN1CCN(C(=O)c2cccc3ccccc23)CC1	IL-1B inflam inh inconclusive
COc1ccc(-c2nc(NC(=O)C3CC(=O)N(Cc4ccco4)C3)sc2C)cc1 (stereo unspecified)	Giardia kill inconclusive, TGFb SMAD3 inh inconclusive
CCN(CC)CCn1c2c(c(SCC(=O)Nc3nccs3)nc1=O)CCCC2	none
Cc1ccc(S(=O)(=O)Nc2ccc3cn[nH]c3c2)c(C)c1	none
CC1(C(=O)NCc2ccc(F)c(F)c2)Cc2c(-c3cccc(C(N)=O)c3)ccnc2O1 (stereo unspecified)	HT1080 IDH1KD tx 10.3µM, HT1080-NT tox 25.9µM (no result: Giardia kill)
CCCC(=O)N1N=C(c2ccccc2)CC1c1cn(C)c2ccccc12 (stereo unspecified)	IL-1B inflam inh -56, TGFb SMAD3 inh inconclusive
COc1ccccc1NS(=O)(=O)c1cc(N)ccc1N1CCOCC1	none
Cc1ccc(C)c(Cn2nnc3c(=O)[nH]c(C4CCN(C(=O)c5ccco5)CC4)nc32)c1	none
COc1cc(C(=O)NCC(=O)NCC(c2ccco2)N2CCCCC2)cc(OC)c1OC (stereo unspecified)	none
Cc1ccc2c(c1)CCCN2C(=O)c1ccoc1C	HT1080 IDH1KD tx inconclusive, HT1080-NT tox 22µM
CCOc1ccc(S(=O)(=O)N2CCCC(C(=O)NCc3ccccn3)C2)cc1C (stereo unspecified)	none
Clc1ccccc1Nc1nnc(-c2ccncc2)s1	Giardia kill inconclusive, HT1080 IDH1KD tx 7.3µM, IL-1B inflam inh -76, HT1080-NT tox 7.3µM
CCOC(=O)c1ccc(N2CCOCC2)c(NC(=O)c2c(-c3ccccc3)noc2C)c1	HT1080 IDH1KD tx 2.06µM, HT1080-NT tox 1.84µM
Cc1ccc(NC(=O)CCn2cccn2)c(C)c1	none (no result: Giardia kill, HT1080 IDH1KD tx, IL-1B inflam inh, HT1080-NT tox)
CC1=C/C(=C(/c2cc(C)c(O)c(Br)c2)c2ccccc2S(=O)(=O)O)C=C(Br)C1=O	HT1080 IDH1KD tx inconclusive, IL-1B inflam inh -70.7, HT1080-NT tox inconclusive
CN1/C(=C/c2cccc[n+]2CCO)Sc2ccccc21	none
Cc1cc(C)cc(NC(=O)CC2Oc3ccc(C)cc3NC2=O)c1 (stereo unspecified)	none
Cc1cc(NC2C3CC4CC(C3)CC2C4)n2ncnc2n1 (stereo unspecified)	none
COc1cc(/C=N\NC(=O)c2ccc(-c3ccccc3)cc2)cc(OC)c1OC(C)=O	IL-1B inflam inh -50
CCOc1ccccc1Nc1nc(-c2sc(C)nc2C)cs1	none
CSc1nc(-c2ccc(C)cc2)[nH]c1S(=O)(=O)c1ccccc1	HT1080 IDH1KD tx 23µM
C=CCNC(=S)NNc1nc(Nc2ccccc2)nc(N2CCCCC2)n1	IL-1B inflam inh -63, TGFb SMAD3 inh inconclusive
COc1ccc(-c2cc(C(=O)OCC(=O)c3ccc(C)c([N+](=O)[O-])c3)c3ccccc3n2)cc1	IL-1B inflam inh -55
Cc1cccc(OCC(=O)Oc2ccc(Cl)cc2)c1	none
